Test results as given in PubChem BioAssay (NCATS).
Records with an inconclusive call do not appear. Activity calls are given as the source filed them. Unless noted, the call rests on the fitted dose curve; in most records, active means well fitted curve in the direction sought with a large enough effect; inconclusive means small, poorly fitted or top-dose-only effect, or another doubt; inactive means no such curve, though single readings can be large; an effect the other way counts as inactive or inconclusive.

Tests used:
[1] = biological target: Cytochrome P450 3A4 (Homo sapiens) (UniProt P08684); test: qHTS Assay for Inhibitors and Substrates of Cytochrome P450 3A4 (AID 884); further: on the % scale 0 is the no-effect control and ±100 the full control effect; nearly all actives have a fitted effect of over 50% in size
In short: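 20 nM human CYP3A4 with 25 uM Luciferin-PPXE (at KM) in 200 mM KPO4, preincubated 10 min with compound; NADPH regeneration started a 60 min RT reaction. Luciferin detected by luminescence, normalized to 57 uM ketoconazole as full inhibition.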

[2] = qHTS Assay for Lipid Storage Modulators (AID 1519; calls by dose curve; on activity change, negative = inhibition: on the % scale 0 is the no-effect control and ±100 the full control effect); details: Drosophila S3 cells, BODIPY lipid droplet/cell ratio, laser cytometry, cells loaded with oleic acid; for activity change, negative = inhibition: at 57.5 µM (top of the series)
In short: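 Cells seeded at 5,000 per well were treated with compounds over a concentration series and loaded with oleic acid (400 uM, as added). Lipid droplet fluorescence (488 nm excitation, 500-530 nm channel) was read by laser-scanning cytometry and normalized to 20 uM Triacsin C.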

[3] = biological target: DNA dC->dU-editing enzyme APOBEC-3G (Homo sapiens) (UniProt Q9HC16); test: qHTS for inhibitors of Vif-A3G interactions: Validation (AID 588379); further: 0% is about no effect
In short: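 HeLa cells stably expressing Vif and A3G-eYFP, 700 cells/well, incubated overnight at 37 deg C, then exposed to compound overnight at 37 deg C. Inhibition of Vif-mediated degradation read as increased yellow fluorescence (Ex 488/Em 500-530) by laser-scanning cytometry.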

[4] = Confirmation and Secondary Assay for Modulators of Hemoglobin Beta Chain Splicing at IVS2 654 locus (AID 910);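 further: HeLa cells stably carrying EGFP split by mutant beta-globin IVS2-654 intron; per-well total GFP intensity by laser scanning cytometry after 2-day treatment; % of control where 0% means no effect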
In short: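 Readout: per-well total peak green fluorescence (488 nm ex, 500–520 nm em) from objects 5–250 µm, reflecting correct splicing of an EGFP-654 reporter. Compounds were applied for 2 days at 37 °C to overnight-plated HeLa EGFP-654 cells; controls were DMSO and 500 nM IVS2-654 PNA.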

[5] = Confirmation and Secondary Assay for Modulators of Hemoglobin Beta Chain Splicing at IVS2 705 locus (AID 930);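 further: HeLa cells stably expressing the EGFP-705 splicing reporter; GFP fluorescence per well restored by corrected splicing of the IVS2-705 intron in EGFP; % of control where 0% means no effect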
In short: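 First, HeLa EGFP-705 cells are seeded at 500/well in Optimem with 2% FCS and left overnight. Next, compound or DMSO is added for 2 days. Finally wells are laser-scanned and total peak GFP intensity scored.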

[6] = biological target: Ubiquitin carboxyl-terminal hydrolase 1 (Homo sapiens) (UniProt O94782); test: Inhibitors of USP1/UAF1: Pilot qHTS (AID 504865);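 further: rhodamine fluorescence freed from ubiquitin-rhodamine substrate followed over time; top concentration of the series differs between compounds; on the % scale 0 is the no-effect control and ±100 the full control effect; nearly all actives have a fitted effect of over 35% in size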
In short: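 USP1/UAF1 complex at 1 nM preincubated 15 min at room temperature with compound, then Ub-Rho substrate added at 150 nM final. Fluorescence (480/540 nm) read kinetically in 50 mM HEPES pH 7.8, 0.5 mM EDTA, 1 mM TCEP, 0.1 mg/ml BSA, 0.01% Tween-20.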

[7] = biological target: Cytochrome P450 3A4 (Homo sapiens) (UniProt P08684); test: qHTS Assay for Activators of Cytochrome P450 3A4 (AID 885); further: nearly all actives have a fitted effect of over 65% in size
In short: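 Human CYP3A4 (20 nM) with Luciferin-PPXE at 25 uM (its KM) in 200 mM KPO4; 10 min compound preincubation, then NADPH regeneration and 60 min reaction at RT. Luciferin read by luminescence; normalized to 57 uM ketoconazole full inhibition.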

[8] = measured here: cell count channel max response
[9] = measured here: lipid channel max response

Chain of Cytochrome P450 3A4 (Homo sapiens) (P08684 whole entry, looked up): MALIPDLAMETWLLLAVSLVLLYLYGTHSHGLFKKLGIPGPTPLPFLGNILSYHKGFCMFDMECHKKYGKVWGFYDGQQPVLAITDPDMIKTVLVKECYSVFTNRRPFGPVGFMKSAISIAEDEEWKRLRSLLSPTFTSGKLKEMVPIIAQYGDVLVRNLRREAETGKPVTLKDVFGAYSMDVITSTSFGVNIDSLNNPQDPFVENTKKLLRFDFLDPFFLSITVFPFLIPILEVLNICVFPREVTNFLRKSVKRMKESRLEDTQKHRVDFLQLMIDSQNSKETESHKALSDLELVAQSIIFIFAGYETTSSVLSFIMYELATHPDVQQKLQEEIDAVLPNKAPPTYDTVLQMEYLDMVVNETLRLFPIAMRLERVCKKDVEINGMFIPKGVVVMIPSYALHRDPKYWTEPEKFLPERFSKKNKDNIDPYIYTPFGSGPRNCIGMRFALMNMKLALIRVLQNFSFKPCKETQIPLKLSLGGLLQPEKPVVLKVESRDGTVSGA
Chain of DNA dC->dU-editing enzyme APOBEC-3G (Homo sapiens) (Q9HC16 whole entry, looked up): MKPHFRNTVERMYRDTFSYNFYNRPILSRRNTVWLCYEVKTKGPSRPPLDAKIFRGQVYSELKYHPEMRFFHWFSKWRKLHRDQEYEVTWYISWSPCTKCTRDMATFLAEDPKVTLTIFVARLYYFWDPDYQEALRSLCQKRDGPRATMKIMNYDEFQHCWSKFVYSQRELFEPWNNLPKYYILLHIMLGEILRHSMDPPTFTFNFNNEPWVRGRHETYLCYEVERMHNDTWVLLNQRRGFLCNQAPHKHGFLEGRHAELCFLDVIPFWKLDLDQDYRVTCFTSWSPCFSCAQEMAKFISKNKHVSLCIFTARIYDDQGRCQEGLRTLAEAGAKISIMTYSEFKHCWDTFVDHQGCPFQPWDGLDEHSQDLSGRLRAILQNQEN
Chain of Ubiquitin carboxyl-terminal hydrolase 1 (Homo sapiens) (O94782 whole entry, looked up): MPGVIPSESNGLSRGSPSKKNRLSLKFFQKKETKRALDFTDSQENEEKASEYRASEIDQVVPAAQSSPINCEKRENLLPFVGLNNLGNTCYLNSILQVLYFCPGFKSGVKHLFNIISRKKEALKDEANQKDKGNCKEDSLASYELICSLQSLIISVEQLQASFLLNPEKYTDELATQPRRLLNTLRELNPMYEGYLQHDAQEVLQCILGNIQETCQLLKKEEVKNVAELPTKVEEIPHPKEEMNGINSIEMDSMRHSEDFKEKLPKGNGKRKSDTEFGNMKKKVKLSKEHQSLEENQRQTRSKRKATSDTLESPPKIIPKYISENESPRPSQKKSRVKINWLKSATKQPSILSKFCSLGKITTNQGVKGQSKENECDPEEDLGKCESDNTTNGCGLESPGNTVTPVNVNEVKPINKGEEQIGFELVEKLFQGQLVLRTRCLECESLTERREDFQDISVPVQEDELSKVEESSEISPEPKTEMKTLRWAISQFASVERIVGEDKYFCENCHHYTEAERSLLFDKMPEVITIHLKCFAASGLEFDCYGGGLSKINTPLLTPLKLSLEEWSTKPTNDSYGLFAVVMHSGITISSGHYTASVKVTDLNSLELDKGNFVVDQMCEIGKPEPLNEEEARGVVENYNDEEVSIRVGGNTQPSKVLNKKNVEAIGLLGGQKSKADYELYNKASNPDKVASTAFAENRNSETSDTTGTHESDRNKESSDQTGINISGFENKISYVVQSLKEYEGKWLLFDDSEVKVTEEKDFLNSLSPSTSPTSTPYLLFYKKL

CC(=O)N1CC2CC(C1)c1cccc(=O)n1C2 (stereo not given)
Potency [1]: inactive | activity change, negative = inhibition [2]: -4.96% (inactive) | max response [2, 8]: -29.2% | max response [2, 9]: -33.4% | outcome [3]: inactive

C[C@H]1C(=O)O[C@H]2CCN3CC=C(COC(=O)[C@](C)(O)[C@@]1(C)O)C23 (stereo not given in full)
Potency [1]: inactive | activity change, negative = inhibition [2]: -4.35% (inactive) | max response [2, 8]: 5.67% | max response [2, 9]: 3.38% | outcome [3]: inactive

CN1CCc2cc3c(cc2C1O)OCO3 (stereo not given)
Potency [4]: inactive | Potency [5]: inactive | activity change, negative = inhibition [2]: 7.6% (inactive) | max response [2, 8]: 9.52% | max response [2, 9]: 18.6% | Potency [6]: inactive

O=c1ccc2cc(OC3OC(CO)C(O)C(O)C3O)c(O)cc2o1 (stereo not given)
activity change, negative = inhibition [2]: -4.17% (inactive) | max response [2, 8]: -25.8% | max response [2, 9]: -27.2% | outcome [3]: inactive

C[C@]12CCC3C(CC[C@H]4C[C@@H](O)CC[C@]34C)[C@@H]1CCC2=O (stereo not given in full)
Potency [7]: inactive | activity change, negative = inhibition [2]: 0.0615% (inactive) | max response [2, 8]: -8.24% | max response [2, 9]: -8.16% | outcome [3]: inactive

N#CC(O[C@@H]1OC(COC2OC(CO)C(O)C(O)[C@@H]2O)C(O)C(O)C1O)c1ccccc1 (stereo not given in full)
Potency [1]: inactive | Potency [4]: inactive | activity change, negative = inhibition [2]: 2.68% (inactive) | max response [2, 8]: -0.407% | max response [2, 9]: 5.27%

CNC1C2CN3CCC(O2)C13 (stereo not given)
Potency [1]: inactive | activity change, negative = inhibition [2]: 3.03% (inactive) | max response [2, 8]: 7.52% | max response [2, 9]: 11.5% | outcome [3]: inactive
